Source: PubChem
ADAM17 inh – ADAM17 inhibition, QFRET primary screen. P78536. recombinant ADAM17, EDANS/DABCYL FRET peptide cleavage. inhibition, % at 6.95 µM. 0.83% of 370,000 active;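 active means inhibition above the mean of compounds lying between control limits plus 3 SD, set per campaign, cut at about 8.5% in these data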
PLC-gamma1 inh – PLC-gamma1 (human) inhibition, primary screen | purified PLC-gamma1, fluorogenic substrate, fluorescence | 0.84% of 370,000 active | inhibition, % at 12.2 µM | AID 720700; in the data active means inhibition above about 9.5%
Target sequence (P19174 whole entry, looked up): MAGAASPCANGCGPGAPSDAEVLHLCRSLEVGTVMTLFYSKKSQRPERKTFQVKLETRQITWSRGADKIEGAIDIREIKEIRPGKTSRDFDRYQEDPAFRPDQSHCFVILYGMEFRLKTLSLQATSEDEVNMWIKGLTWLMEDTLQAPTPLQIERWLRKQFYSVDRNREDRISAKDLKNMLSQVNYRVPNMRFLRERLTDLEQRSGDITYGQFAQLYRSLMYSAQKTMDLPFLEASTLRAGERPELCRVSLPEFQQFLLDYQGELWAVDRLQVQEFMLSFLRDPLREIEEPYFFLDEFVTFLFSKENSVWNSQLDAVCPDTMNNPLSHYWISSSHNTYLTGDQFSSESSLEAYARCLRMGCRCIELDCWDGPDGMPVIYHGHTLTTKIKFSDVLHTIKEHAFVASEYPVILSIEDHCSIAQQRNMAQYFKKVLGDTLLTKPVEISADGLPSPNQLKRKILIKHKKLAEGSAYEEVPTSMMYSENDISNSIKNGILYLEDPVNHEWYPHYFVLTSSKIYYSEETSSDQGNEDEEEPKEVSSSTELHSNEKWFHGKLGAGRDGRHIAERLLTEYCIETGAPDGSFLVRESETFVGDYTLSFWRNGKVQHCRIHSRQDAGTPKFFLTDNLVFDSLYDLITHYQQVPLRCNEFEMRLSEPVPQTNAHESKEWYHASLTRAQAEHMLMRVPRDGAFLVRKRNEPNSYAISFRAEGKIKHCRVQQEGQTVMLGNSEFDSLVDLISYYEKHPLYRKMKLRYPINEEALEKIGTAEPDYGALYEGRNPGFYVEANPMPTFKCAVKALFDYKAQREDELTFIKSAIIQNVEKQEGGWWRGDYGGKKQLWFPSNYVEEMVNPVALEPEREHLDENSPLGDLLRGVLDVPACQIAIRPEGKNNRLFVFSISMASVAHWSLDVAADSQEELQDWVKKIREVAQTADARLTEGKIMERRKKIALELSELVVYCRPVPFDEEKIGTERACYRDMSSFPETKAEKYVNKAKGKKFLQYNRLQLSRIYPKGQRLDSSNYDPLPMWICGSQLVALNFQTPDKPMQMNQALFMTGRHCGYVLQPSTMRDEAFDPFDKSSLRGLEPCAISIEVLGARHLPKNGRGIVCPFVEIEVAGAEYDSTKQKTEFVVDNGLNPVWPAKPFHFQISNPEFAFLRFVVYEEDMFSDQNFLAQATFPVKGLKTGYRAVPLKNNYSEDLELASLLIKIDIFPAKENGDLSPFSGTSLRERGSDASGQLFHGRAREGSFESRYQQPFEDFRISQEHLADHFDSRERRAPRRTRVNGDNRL
KLK7 zymogen act – activators of human kallikrein-7 zymogen. purified proKLK7, EDANS-DABCYL substrate fluorescence; 100% is mature enzyme control, 0% vehicle. AID 652039. activation, % at 7 µM. 0.9% of 370,000 active;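 active means activation above the mean of all tested compounds plus 3 SD, computed per campaign excluding outliers beyond control limits, cut at about 13% in these data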
ADAM10 inh – inhibits human ADAM10; O14672; recombinant ADAM10, EDANS/DABCYL FRET peptide cleavage, 3 h; inhibition, % at 7 µM; 0.62% of 370,000 active; AID 720582;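 active means inhibition above a per-campaign cutoff equal to the mean of compounds falling between control-based bounds plus 3 SD, cut at about 20% in these data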
PLCb3 inh – blocks human PLC-beta3 enzyme activity; Q01970; Purified PLC-beta3, fluorogenic substrate, fluorescence; inhibition, % at 12.2 µM; 0.18% of 370,000 active; in the data active means inhibition above about 11%
proKLK7 act conf – proKLK7 activation, confirmation; shares compounds with KLK7 zymogen act; purified proKLK7, EDANS-DABCYL substrate fluorescence; scaled: vehicle 0, mature enzyme 100; activation, % at 7 µM; 68% of 3,200 active; AID 686949;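 active means activation, as change over the incubation, above the mean of all tested compounds plus 3 SD, cut at about 13% in these data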
EDANS-DABCYL int – optically interferes with EDANS-DABCYL signal, flagging KLK7 hits; EDANS-DABCYL substrate fluorescence interference, no enzyme, 4 h; solvent 0%, active enzyme control 100%; shares compounds with KLK7 zymogen act; 80% of 3,200 active; AID 686952; activation, % at 7 µM;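 active means activation above the all-compound mean plus 3 SD, ignoring values outside control-based bounds, cut at about 4.8% in these data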;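 further: value is the 4 h activation minus the activation read at time zero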
EDANS interf – EDANS fluorescence interference in dose response, no enzyme; 20% of 250 active; EDANS-DABCYL peptide fluorescence interference; EC50, µM; shares compounds with KLK7 zymogen act;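 active means compounds that raise the fluorescence signal in this interference counterscreen, with EC50 at or below 10 µM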;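 further: intact quenched peptide substrate alone read at 355 nm excitation and 520 nm emission; signal is fluorescence gain from T0 to T4 after four hours at room temperature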
Each line names hits and unclear results; the compound was inactive in the other large screens (follow-up assays come after a bar, where shown). An excerpt weighted towards active compounds, which were near 2.9% of everything screened.

O=C(c1cc2c(ccc3ccccc32)oc1=O)N1CCN(CCO)CC1	KLK7 zymogen act 26 | proKLK7 act conf inactive | EDANS-DABCYL int 9.8
CC(OC(=O)Nc1ccccc1)C(=O)OC1CCCCC1 (stereo not drawn)	none
O=S(=O)([O-])C(c1ccccc1)[n+]1ccccc1 (stereo not drawn)	none
CC(C)CNc1ccc2c(c1)OC[C@@H](CC(C)C)NS2(=O)=O	none
Cc1cc(NC(=O)CSc2nc3ccccc3c(=O)n2Cc2ccccc2)no1	none
O=C(NC1CC1)C1CCN(C2CCN(C(=O)c3c(F)cccc3Cl)CC2)CC1	none
O=C(COc1ccc2ccc(=O)oc2c1)OCc1ccccc1	none
CC(C)c1ccc(/C=C2\Oc3c(ccc(O)c3CN3CCN(C)CC3)C2=O)cc1	KLK7 zymogen act 38 | proKLK7 act conf inactive | EDANS-DABCYL int inactive
O=C(Oc1ccc2ccc(=O)oc2c1)c1ccc([N+](=O)[O-])cc1	KLK7 zymogen act 45.2 | proKLK7 act conf 592.6 | EDANS-DABCYL int 573.0
CN(Cc1ccc2c(c1)CCCN2C)C(=O)[C@@H](Cc1ccccc1)NC(=O)[C@H]1O[C@@H](n2ccc(=O)[nH]c2=O)[C@H](O)[C@@H]1O	none
Cc1cc2nc(-c3ccc[nH]c3=O)[nH]c2cc1C	KLK7 zymogen act 68 | proKLK7 act conf 64 | EDANS-DABCYL int 71
O=C(NC1CCCCN(Cc2ccc(Cl)cc2)C1=O)c1cccc2nsnc12 (stereo not drawn)	none
COc1ccc(CNC(=O)c2ccc3c(c2)N(C)CCS3)cc1	KLK7 zymogen act 34.7 | proKLK7 act conf inactive | EDANS-DABCYL int 33.3
CCCCNC(=O)C1(C)CCN1C(=O)c1cccc2c1OCCO2 (stereo not drawn)	none
O=c1oc2c(CN3CCCCC3)c(O)ccc2c2c1CCCC2	KLK7 zymogen act 62 | proKLK7 act conf 66 | EDANS-DABCYL int 70
O=C(Nc1c(-c2ccc(F)c(F)c2)nc2ncccn12)C1CC1	KLK7 zymogen act 18 | proKLK7 act conf 52 | EDANS-DABCYL int 57
CCN1C(=O)c2cccc3c(S(=O)(=O)NCC4CCCO4)ccc1c23 (stereo not drawn)	KLK7 zymogen act 57 | proKLK7 act conf 71 | EDANS-DABCYL int 66
CC(=O)Nc1ccc(S(=O)(=O)Nc2nc3ccccc3nc2-n2ccc(=NC(=O)c3ccc(F)cc3)cc2)cc1	KLK7 zymogen act 81 | proKLK7 act conf 96 | EDANS-DABCYL int 87
O=C1C(=O)N(Cc2ccncc2)C(c2cccc(O)c2)/C1=C(\O)c1ccc2c(c1)OCCO2 (stereo not drawn)	KLK7 zymogen act 15 | proKLK7 act conf inactive | EDANS-DABCYL int 7.4
CCOCCC(=O)Nc1ccc2c(c1)c(=O)n(C)n2Cc1cccc(C(F)(F)F)c1	KLK7 zymogen act 16 | proKLK7 act conf inactive | EDANS-DABCYL int 9.7
COc1cc(C)cc2oc(=O)c(CC(=O)N3CCN(C(=O)C4COc5ccccc5O4)CC3)c(C)c12 (stereo not drawn)	none
O=C1CC(c2ccc(O)c(O)c2)Oc2c1ccc(O)c2O (stereo not drawn)	KLK7 zymogen act 16 | proKLK7 act conf inactive | EDANS-DABCYL int 7.7
CCOC(=O)c1c(NC(=O)CSc2nnc(-c3cccnc3)n2Cc2ccco2)sc(C)c1C	KLK7 zymogen act 13.5 | proKLK7 act conf inactive | EDANS-DABCYL int inactive
CCCc1cc(=O)oc2cc(C)cc(OCC(=O)N3CCC(C(N)=O)CC3)c12	KLK7 zymogen act 17 | proKLK7 act conf inactive | EDANS-DABCYL int 10
Nc1nc2ncccn2c1-c1ccc(F)c(F)c1	KLK7 zymogen act 22 | proKLK7 act conf 24 | EDANS-DABCYL int 19 | EDANS interf inactive
COC(=O)CSc1ccc(C#N)c(SCC(=O)OC)c1	KLK7 zymogen act 17 | proKLK7 act conf 27 | EDANS-DABCYL int 27
CC(COc1ccccc1C#N)CN1CCC(C(O)(c2ccccc2)c2ccccc2)CC1 (stereo not drawn)	none
CCN(CC)CCN(C(=O)c1cc2c(ccc3ccccc32)oc1=O)c1nc2cc3c(cc2s1)OCCO3	KLK7 zymogen act 46 | proKLK7 act conf 61 | EDANS-DABCYL int 65
COc1ccc(S(=O)(=O)N2CCOC2CNC(=O)C(=O)NCCc2ccccc2)cc1 (stereo not drawn)	none
CC1(C(=O)NS(=O)(=O)Cc2cccc(Cl)c2)CCN1C(=O)CCc1cccs1 (stereo not drawn)	none
CC1(C)CC(=O)c2cc(OCC(=O)NCc3cccnc3)ccc2O1	KLK7 zymogen act 48 | proKLK7 act conf 62 | EDANS-DABCYL int 66
O=C1Nc2ccc(S(=O)(=O)NCC3CCCO3)c3cccc1c23 (stereo not drawn)	KLK7 zymogen act 48 | proKLK7 act conf 66 | EDANS-DABCYL int 74
CC(C)NC(=O)COc1ccc2c(c1)C(=O)CC(C)(C)O2	KLK7 zymogen act 37 | proKLK7 act conf 81 | EDANS-DABCYL int 85
C=CCn1c(N)c(C(=O)OCCC)c2nc3ccccc3nc21	KLK7 zymogen act 60 | proKLK7 act conf 52 | EDANS-DABCYL int 50
C/C(C=NNC(=O)c1cc(-c2ccc(Cl)cc2)n[nH]1)=C\c1ccccc1	none
COc1ccc(NC(=O)COC(=O)CCC2CCCCC2)cc1	none
Cc1ccc(S(=O)(=O)c2cc3ccc(O)cc3oc2=O)cc1C	KLK7 zymogen act 44 | proKLK7 act conf 62 | EDANS-DABCYL int 68
CC(=O)c1ccc(Sc2ccccc2)c([N+](=O)[O-])c1	none
Nc1ccc(-c2ccc(C(=O)O)s2)cn1	KLK7 zymogen act 19 | proKLK7 act conf 73 | EDANS-DABCYL int 82
CC(=O)N1CCc2cc(S(=O)(=O)CCC(=O)Nc3ccc4c(c3)OCCO4)ccc21	none
Cc1ccc(CNC(=O)C(=O)NCC2OCCN2S(=O)(=O)c2ccc(Br)cc2)cc1 (stereo not drawn)	none
C=CCN(CC=C)c1nc2ccccc2nc1C(C#N)C(=O)OCCOC (stereo not drawn)	KLK7 zymogen act 43 | proKLK7 act conf 20 | EDANS-DABCYL int 18
Brc1ccc(OCCOCCN2CCOCC2)cc1	none
CCC(C)c1ccc(C(C)NC(=S)NCc2ccc(F)cc2)cc1 (stereo not drawn)	none
